Results published in PubChem BioAssay AID1159580 (chemical genetic matrix, 2015).
Screen size: about 5,500 compounds; about 2,000 (36%) were called active. About 18% were inconclusive and are not listed. Rule as the data show it: active = normalized growth mostly below about 0.91 (no sharp cut-off); inconclusive = no clear call, values can overlap the other calls; inactive = mostly above about 0.92. The list shows a part of the results.

Assay: chemical genetic growth profiling, strain panel (AID 1159580);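 also: tested at 20 µM; growth read once vehicle control cultures reached saturation at 30 °C; 1 = growth at the plate median or of vehicle wells; lower values mean less growth of the strain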
Conditions: growth OD

Measured: normalized growth

CCCc1cc(=O)[nH]c(=S)[nH]1
inactive: S. cerevisiae deletion strains, locus YJR075W, strain HOC1, hits give low values 1.02 | S. cerevisiae deletion strains, locus YKL009W, strain mrt4, hits give low values 0.994 | S. cerevisiae deletion strains, locus YKL068W, hits give low values 1 | S. cerevisiae deletion strains, locus YKL085W, strain MDH1 (second series), hits give low values 1 | S. cerevisiae deletion strains, locus YKL085W, strain MDH1, hits give low values 1 | S. cerevisiae deletion strains, locus YKL160W, strain elf1, hits give low values 1.03 | S. cerevisiae deletion strains, locus YKL190W, strain CNB1, hits give low values 1 | S. cerevisiae deletion strains, locus YKR001C, strain vps1, hits give low values 1 | S. cerevisiae deletion strains, locus YKR026C, strain gcn3, hits give low values 1.01 | S. cerevisiae deletion strains, locus YKR091W, strain srl3, hits give low values 1.01 | S. cerevisiae deletion strains, locus YLL001W, strain dnm1, hits give low values 1.01 | S. cerevisiae deletion strains, locus YLL026W, hits give low values 1.02 | S. cerevisiae deletion strains, locus YLL041C, strain sdh2, hits give low values 1.03 | S. cerevisiae deletion strains, locus YLR027C, strain aat2, hits give low values 1.01 | S. cerevisiae deletion strains, locus YLR039C, strain RIC1, hits give low values 1.03 | S. cerevisiae deletion strains, locus YLR058C, strain SHM2, hits give low values 1.02 | S. cerevisiae deletion strains, locus YLR102C, strain apc9, hits give low values 0.992 | S. cerevisiae deletion strains, locus YLR113W, strain HOG1, hits give low values 0.989 | S. cerevisiae deletion strains, locus YLR221C, strain rsa3, hits give low values 1.02 | S. cerevisiae deletion strains, locus YLR258W, strain gsy2, hits give low values 1.01 | S. cerevisiae deletion strains, locus YLR262C, strain YPT6 (second series), hits give low values 1.02 | S. cerevisiae deletion strains, locus YLR262C, strain YPT6, hits give low values 1.04 | S. cerevisiae deletion strains, locus YLR268W, strain sec22, hits give low values 1.01 | S. cerevisiae deletion strains, locus YLR320W, strain mms22, hits give low values 1.03 | S. cerevisiae deletion strains, locus YLR330W, strain CHS5, hits give low values 1.02 | S. cerevisiae deletion strains, locus YLR342W, strain FKS1 (second series), hits give low values 1 | S. cerevisiae deletion strains, locus YLR342W, strain FKS1, hits give low values 1.03 | S. cerevisiae deletion strains, locus YLR357W, strain rsc2, hits give low values 1.05 | S. cerevisiae deletion strains, locus YLR370C, strain arc18, hits give low values 1.01 | S. cerevisiae deletion strains, locus YLR371W, strain rom2, hits give low values 0.994 | S. cerevisiae deletion strains, locus YLR384C, strain iki3, hits give low values 1.03 | S. cerevisiae deletion strains, locus YLR418C, strain cdc73, hits give low values 1 | S. cerevisiae deletion strains, locus YML016C, strain PPZ1, hits give low values 1.01 | S. cerevisiae deletion strains, locus YML032C, strain rad52, hits give low values 0.989 | S. cerevisiae deletion strains, locus YML120C, strain ndi1, hits give low values 1 | S. cerevisiae deletion strains, locus YML124C, strain tub3, hits give low values 0.996 | S. cerevisiae deletion strains, locus YMR058W, strain fet3, hits give low values 1 | S. cerevisiae deletion strains, locus YMR078C, strain ctf18, hits give low values 1 | S. cerevisiae deletion strains, locus YMR125W, strain sto1, hits give low values 1.03 | S. cerevisiae deletion strains, locus YMR129W, hits give low values 1.02 | S. cerevisiae deletion strains, locus YMR205C, strain PFK2, hits give low values 1.03 | S. cerevisiae deletion strains, locus YMR223W, strain ubp8, hits give low values 0.974 | S. cerevisiae deletion strains, locus YMR231W, strain pep5, hits give low values 1.02 | S. cerevisiae deletion strains, locus YMR263W, strain SAP30, hits give low values 1.02 | S. cerevisiae deletion strains, locus YMR307W, strain GAS1, hits give low values 1.07 | S. cerevisiae deletion strains, locus YNL067W, strain RPL9B, hits give low values 1.02 | S. cerevisiae deletion strains, locus YNL071W, strain lat1, hits give low values 1 | S. cerevisiae deletion strains, locus YNL128W, strain TEP1, hits give low values 1.02 | S. cerevisiae deletion strains, locus YNL153C, strain GIM3, hits give low values 1.02 | S. cerevisiae deletion strains, locus YNL183C, strain NPR1, hits give low values 0.966 | S. cerevisiae deletion strains, locus YNL209W, strain ssb2, hits give low values 1.02 | S. cerevisiae deletion strains, locus YNL233W, strain BNI4, hits give low values 1.02 | S. cerevisiae deletion strains, locus YNL248C, strain rpa49, hits give low values 1.03 | S. cerevisiae deletion strains, locus YNL250W, strain rad50, hits give low values 0.994 | S. cerevisiae deletion strains, locus YNL271C, strain bni1, hits give low values 1 | S. cerevisiae deletion strains, locus YNL298W, strain CLA4, hits give low values 1.01 | S. cerevisiae deletion strains, locus YNL307C, strain MCK1, hits give low values 0.998 | S. cerevisiae deletion strains, locus YNL322C, strain KRE1 (second series), hits give low values 1.02 | S. cerevisiae deletion strains, locus YNL322C, strain KRE1, hits give low values 1.01 | S. cerevisiae deletion strains, locus YNR049C, strain mso1, hits give low values 1.01 | S. cerevisiae deletion strains, locus YNR052C, strain pop2, hits give low values 0.991 | S. cerevisiae deletion strains, locus YOL006C, strain TOP1, hits give low values 1.04 | S. cerevisiae deletion strains, locus YOL012C, strain htz1 0.884 | S. cerevisiae deletion strains, locus YOL147C, strain pex11, hits give low values 0.996 | S. cerevisiae deletion strains, locus YOR001W, strain rrp6, hits give low values 1.02 | S. cerevisiae deletion strains, locus YOR061W, strain CKA2, hits give low values 1.01 | S. cerevisiae deletion strains, locus YOR069W, strain VPS5, hits give low values 0.999 | S. cerevisiae deletion strains, locus YOR070C, strain gyp1, hits give low values 1.02 | S. cerevisiae deletion strains, locus YOR080W, strain dia2, hits give low values 1.03 | S. cerevisiae deletion strains, locus YOR083W, strain WHI5, hits give low values 0.996 | S. cerevisiae deletion strains, locus YOR106W, strain vam3, hits give low values 1.02 | S. cerevisiae deletion strains, locus YOR136W, strain idh2, hits give low values 0.979 | S. cerevisiae deletion strains, locus YOR144C, strain elg1, hits give low values 0.999 | S. cerevisiae deletion strains, locus YOR184W, strain ser1, hits give low values 0.98 | S. cerevisiae deletion strains, locus YOR231W, strain MKK1, hits give low values 0.993 | S. cerevisiae deletion strains, locus YOR265W, strain rbl2, hits give low values 1.01 | S. cerevisiae deletion strains, locus YOR270C, strain vph1, hits give low values 1.1 | S. cerevisiae deletion strains, locus YOR290C, strain snf2, hits give low values 1.03 | S. cerevisiae deletion strains, locus YOR316C, strain cot1, hits give low values 0.993 | S. cerevisiae deletion strains, locus YPL051W, strain arl3, hits give low values 1.02 | S. cerevisiae deletion strains, locus YPL055C, strain LGE1, hits give low values 1.03 | S. cerevisiae deletion strains, locus YPL078C, strain atp4, hits give low values 1.02 | S. cerevisiae deletion strains, locus YPL106C, strain sse1, hits give low values 1.04 | S. cerevisiae deletion strains, locus YPL240C, strain hsp82, hits give low values 1.01 | S. cerevisiae deletion strains, locus YPL256C, strain CLN2, hits give low values 1.02 | S. cerevisiae deletion strains, locus YPR119W, strain clb2, hits give low values 0.99 | S. cerevisiae deletion strains, locus YPR141C, strain kar3, hits give low values 0.992 | S. cerevisiae deletion strains, locus YPR163C, strain tif3, hits give low values 0.992 | S. cerevisiae deletion strains, locus YPR167C, strain met16, hits give low values 0.983 | S. cerevisiae deletion strains, strain wtn01, hits give low values 0.997 | S. cerevisiae strains, strain wild type, hits give low values 1.01
